# ± gives the standard deviation of the averaged measurements. Whole data set: some 33,000 sequences, median “E-score (dimensionless, -0.5 to 0.5)” near -0.049, cut for the highest 2% near 0.37. The sample holds the highest values, similar sequences and a random draw of the others, so the mix is not that of the screen.
# Tested on: T1, PmTbr T-box DNA-binding domain (GST fusion)
# T1 sequence: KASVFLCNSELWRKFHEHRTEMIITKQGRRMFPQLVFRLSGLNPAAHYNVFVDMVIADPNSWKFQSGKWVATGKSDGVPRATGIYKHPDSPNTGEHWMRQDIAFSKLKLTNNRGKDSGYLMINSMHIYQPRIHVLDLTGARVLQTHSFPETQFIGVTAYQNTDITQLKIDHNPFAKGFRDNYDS
# Assay: PBM E-score of 8-mer (E-score (dimensionless, -0.5 to 0.5)); Tbr is Tbrain of the sea star Patiria miniata (Pm) or the sea urchin Strongylocentrotus purpuratus (Sp); higher = stronger binding preference
# Settings: the construct has about 5 more residues each side
# In short: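 Primer extension turned Universal Agilent oligonucleotide arrays double-stranded. They were incubated with 200 nM protein in PBS (pH 7.5); the protein was a GST-fused Tbr T-box DNA-binding domain expressed in BL21 E. coli at 20 °C and purified on glutathione. Every ungapped 8-mer was scored from the scanned, quantified probe intensities, and the Universal PBM Analysis Suite gave each an enrichment E-score averaged over duplicate arrays.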
row,Sequence,PBM E-score of 8-mer
1,CAACTGAG,0.0533 ± 0.042
2,GACCTCCC,-0.178 ± 0.0044
3,AAAGCGTG,0.2812 ± 0.0023
4,AGTGTGAA,0.48836 ± 0.00035
5,CCGTGTTA,0.24 ± 0.041
6,ACCCTTGC,0.0156 ± 0.051
7,AGGTCACA,0.27 ± 0.017
8,TGAGGGAA,-0.0537 ± 0.066
9,GACCTTCA,-0.0991 ± 0.0084
10,CTGGTGTC,0.341 ± 0.023
11,GTGCGAAA,0.4814 ± 0.0014
12,GGTTAACA,0.255 ± 0.026
13,CCCGATTA,0.0524 ± 0.024
14,AGTCATAT,-0.234 ± 0.069
15,CCATCAGG,0.0307 ± 0.054
16,GGTGTAAC,0.363 ± 0.027
17,CGCAAAAC,0.0965 ± 0.0024
18,CGGAGTCC,-0.183 ± 0.043
19,ATGGCACG,0.189 ± 0.041
20,ACACCAAG,0.35 ± 0.005
21,ATTAGCAC,0.417 ± 0.016
22,ACTGTTAA,0.21 ± 0.045

row,Sequence,PBM E-score of 8-mer
1,AGAGCCAC,-0.0799 ± 0.014
2,CGACTTGC,0.161 ± 0.025
3,AGGTGTAC,0.218 ± 0.043
4,AATCAACA,0.231 ± 0.033
5,AACAACTG,0.236 ± 0.0091
6,CGTGCTAA,0.378 ± 0.021
7,CTCGATCA,0.0196 ± 0.0013
8,AGATGTGC,0.163 ± 0.018
9,AGCAACAG,0.0636 ± 0.029
10,AACCTCAC,0.219 ± 0.015
11,AAACGGCA,0.0707 ± 0.068
12,AATAACAC,0.339 ± 0.052
13,GCTGACAA,0.2795 ± 0.00061
14,AGTCATCG,-0.153 ± 0.0094
15,CCACTTCA,0.13 ± 0.034
16,GGCATTAC,-0.165 ± 0.0079
17,GAACACTA,0.051 ± 0.077
18,CCTGACAA,0.207 ± 0.027
19,AGTTCTTG,-0.0105 ± 0.0029
20,ACGTGAGG,0.159 ± 0.04
21,TCAATGCA,-0.268 ± 0.037
22,CCACCTGC,0.299 ± 0.02

row,Sequence,PBM E-score of 8-mer
1,AGATTTTC,0.0361 ± 0.063
2,AGTCAATG,-0.195 ± 0.041
3,GGGCGTTA,0.276 ± 0.0092
4,AACACTTA,0.42 ± 0.019
5,AACCTCTC,-0.0958 ± 0.093
6,TGGGTGAA,-0.158 ± 0.043
7,AACCTTCC,-0.196 ± 0.038
8,AGTGCTAT,0.27 ± 0.0047
9,GCACCTTA,0.4187 ± 0.0021
10,GAAGTGAC,0.379 ± 0.017
11,CCATGAGC,-0.138 ± 0.16
12,CAGATGCG,-0.135 ± 0.048
13,GTCGCGAA,0.33 ± 0.02
14,GGTGCAAC,0.299 ± 0.033
15,ACTCGCGC,0.29 ± 0.014
16,GGCACCAC,0.225 ± 0.022
17,AATCTCAC,0.382 ± 0.0088
18,AAAGGTAA,-0.21 ± 0.041
19,ATGTTGGA,-0.0683 ± 0.0083
20,GTCACCTA,0.4173 ± 0.0026
21,GCACTTCC,0.365 ± 0.021
22,CTCGCATC,0.176 ± 0.033

row,Sequence,PBM E-score of 8-mer
1,CCAGAGCC,-0.17 ± 0.0096
2,ATACTGAA,-0.116 ± 0.013
3,AAATGTGT,0.432 ± 0.011
4,CCCAAGCC,-0.228 ± 0.037
5,ATATACGG,-0.038 ± 0.039
6,AGTGTCGG,0.38 ± 0.0074
7,ACATATCC,-0.0724 ± 0.065
8,TGTGTCAA,0.372 ± 0.014
9,ACTCCTCG,0.219 ± 0.032
10,CTCATCAC,0.249 ± 0.0053
11,CCTAACAC,0.4369 ± 0.0041
12,GGCGACCC,-0.0415 ± 0.017
13,ATAGGTGG,0.26 ± 0.051
14,TAATGCGA,0.0983 ± 0.054
15,CCCAGGGG,-0.162 ± 0.093
16,GGGTGCGA,0.4765 ± 0.0031
17,GGTGACCA,0.0575 ± 0.069
18,ACGTCACA,0.258 ± 0.021
19,ATGGCACC,0.387 ± 0.011
20,CTTCACGC,0.356 ± 0.04
21,CCTCGATC,0.0184 ± 0.014
22,CGAGACTC,0.0667 ± 0.093

row,Sequence,PBM E-score of 8-mer
1,AATGAGGG,-0.21 ± 0.035
2,CGAGGCCC,-0.297 ± 0.064
3,AGCACTTC,0.313 ± 0.012
4,AATTCGCT,0.00911 ± 0.0077
5,CGTGTGTA,0.00111 ± 0.014
6,CGGGTCAC,0.113 ± 0.024
7,AGGTGAGG,0.428 ± 0.013
8,TAGTGAGA,0.278 ± 0.022
9,ATTGGCAC,0.385 ± 0.0064
10,CGCGCTCA,0.13 ± 0.034
11,CGTCACCC,0.373 ± 0.021
12,CTACAGGC,-0.125 ± 0.0056
13,ATGTGAGG,0.215 ± 0.026
14,CACCTCTG,0.4165 ± 0.00058
15,AGTCACCC,-0.0493 ± 0.13
16,CGCAGCCA,0.00214 ± 0.11
17,TAATTCAA,-0.292 ± 0.037
18,CCATCACG,0.033 ± 0.018
19,GACTGACA,0.142 ± 0.069
20,CACCTCAC,0.4504 ± 0.0025
21,ATAACGCC,0.237 ± 0.023

# Reference: the supplement of paper PMC4166925
